# Assay results reported in PubChem BioAssay AID1508601 (ICCB-Longwood Screening Facility, Harvard Medical School, 2020).
# The campaign covered roughly 5,700 compounds. About 85 (1%) were called active. Cut-off read from the data, not from the text of the source: active = p53-positive nuclei above about 36% (passing the limit was not always enough); inactive = the rest. For the sample, actives were picked, then their nearest neighbours and some compounds at random.
# What was measured:
# [1] = nuclear p53 accumulation, HPV+ cells – imaging, p53-positive nuclei imaging, 24 h, 48 h (AID 1508601); settings: 24/48 h
# [2] = target: Cellular tumor antigen p53 (Homo sapiens) (UniProt P04637); test: as above; settings: 24/48 h, stronger effect = higher value
# Sequence of Cellular tumor antigen p53 (Homo sapiens) (P04637 whole entry, looked up): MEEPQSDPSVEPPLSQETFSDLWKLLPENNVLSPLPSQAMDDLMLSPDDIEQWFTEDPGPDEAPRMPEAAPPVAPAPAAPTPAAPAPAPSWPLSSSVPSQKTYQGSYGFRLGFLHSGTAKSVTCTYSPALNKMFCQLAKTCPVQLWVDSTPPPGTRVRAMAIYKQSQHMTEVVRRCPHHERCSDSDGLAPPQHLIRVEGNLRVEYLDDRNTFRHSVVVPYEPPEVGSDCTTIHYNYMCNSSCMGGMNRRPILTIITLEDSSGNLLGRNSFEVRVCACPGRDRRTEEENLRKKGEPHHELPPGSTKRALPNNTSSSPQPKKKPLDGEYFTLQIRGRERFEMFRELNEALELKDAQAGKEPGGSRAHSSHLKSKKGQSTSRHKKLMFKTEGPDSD
# [3] = measured here: cell number at 24 h, Library stock concentration: 500 nM
# [4] = measured here: cell number at 24 h, Library stock concentration: 1.5 uM
# [5] = measured here: cell number at 24 h, Library stock concentration: 4.6 uM
# [6] = measured here: cell number at 24 h, Library stock concentration: 13.7 uM
# [7] = measured here: cell number at 24 h, Library stock concentration: 41 uM
# [8] = measured here: cell number at 24 h, Library stock concentration: 123 uM
# [9] = measured here: cell number at 24 h, Library stock concentration: 370 uM
# [10] = measured here: cell number at 24 h, Library stock concentration: 1.111 mM
# [11] = measured here: cell number at 24 h, Library stock concentration: 3.333 mM
# [12] = measured here: cell number at 24 h, Library stock concentration: 10 mM
# [13] = measured here: cell number at 48 h, Library stock concentration: 500 nM
# [14] = measured here: cell number at 48 h, Library stock concentration: 1.5 uM
# [15] = measured here: cell number at 48 h, Library stock concentration: 4.6 uM
# [16] = measured here: cell number at 48 h, Library stock concentration: 13.7 uM
# [17] = measured here: cell number at 48 h, Library stock concentration: 41 uM
# [18] = measured here: cell number at 48 h, Library stock concentration: 123 uM
# [19] = measured here: cell number at 48 h, Library stock concentration: 370 uM
# [20] = measured here: cell number at 48 h, Library stock concentration: 1.111 mM
# [21] = measured here: cell number at 48 h, Library stock concentration: 3.333 mM
# [22] = measured here: cell number at 48 h, Library stock concentration: 10 mM
# [23] = Library stock concentration: 500 nM
# [24] = Library stock concentration: 1.5 uM
# [25] = Library stock concentration: 4.6 uM
# [26] = Library stock concentration: 13.7 uM
# [27] = Library stock concentration: 41 uM
# [28] = Library stock concentration: 123 uM
# [29] = Library stock concentration: 370 uM
# [30] = Library stock concentration: 1.111 mM
# [31] = Library stock concentration: 3.333 mM
# [32] = Library stock concentration: 10 mM
# [33] = measured here: p53 positive nuclei at 24 h, Library stock concentration: 500 nM
# [34] = measured here: p53 positive nuclei at 24 h, Library stock concentration: 1.5 uM
# [35] = measured here: p53 positive nuclei at 24 h, Library stock concentration: 4.6 uM
# [36] = measured here: p53 positive nuclei at 24 h, Library stock concentration: 13.7 uM
# [37] = measured here: p53 positive nuclei at 24 h, Library stock concentration: 41 uM
# [38] = measured here: p53 positive nuclei at 24 h, Library stock concentration: 123 uM
# [39] = measured here: p53 positive nuclei at 24 h, Library stock concentration: 370 uM
# [40] = measured here: p53 positive nuclei at 24 h, Library stock concentration: 1.111 mM
# [41] = measured here: p53 positive nuclei at 24 h, Library stock concentration: 3.333 mM
# [42] = measured here: p53 positive nuclei at 24 h, Library stock concentration: 10 mM
compound,measurement,setting,value
OCC1OC(n2cnc3c2NC=NCC3O)CC1O (centres undefined),"nuclei count, normalised",[1]; [3],123%
same,"nuclei count, normalised",[1]; [4],117%
same,"nuclei count, normalised",[1]; [5],116%
same,"nuclei count, normalised",[1]; [6],127%
same,"nuclei count, normalised",[1]; [7],122%
same,"nuclei count, normalised",[1]; [8],124%
same,"nuclei count, normalised",[1]; [9],121%
same,"nuclei count, normalised",[1]; [10],120%
same,"nuclei count, normalised",[1]; [11],122%
same,"nuclei count, normalised",[1]; [12],117%
same,"nuclei count, normalised",[1]; [13],119%
same,"nuclei count, normalised",[1]; [14],112%
same,"nuclei count, normalised",[1]; [15],114%
same,"nuclei count, normalised",[1]; [16],119%
same,"nuclei count, normalised",[1]; [17],118%
same,"nuclei count, normalised",[1]; [18],113%
same,"nuclei count, normalised",[1]; [19],117%
same,"nuclei count, normalised",[1]; [20],114%
same,"nuclei count, normalised",[1]; [21],113%
same,"nuclei count, normalised",[1]; [22],114%
same,"p53-positive nuclei, normalised",[2]; [23],-0.173% (inactive)
same,"p53-positive nuclei, normalised",[2]; [24],-0.175% (inactive)
same,"p53-positive nuclei, normalised",[2]; [25],-0.091% (inactive)
same,"p53-positive nuclei, normalised",[2]; [26],-0.0972% (inactive)
same,"p53-positive nuclei, normalised",[2]; [27],0.0195% (inactive)
same,"p53-positive nuclei, normalised",[2]; [28],0.029% (inactive)
same,"p53-positive nuclei, normalised",[2]; [29],-0.058% (inactive)
same,"p53-positive nuclei, normalised",[2]; [30],-0.0904% (inactive)
same,"p53-positive nuclei, normalised",[2]; [31],-0.125% (inactive)
same,"p53-positive nuclei, normalised",[2]; [32],-0.0529% (inactive)
same,"p53-positive nuclei, normalised",[2]; [33],-0.0351%
same,"p53-positive nuclei, normalised",[2]; [34],-0.148%
same,"p53-positive nuclei, normalised",[2]; [35],-0.0281%
same,"p53-positive nuclei, normalised",[2]; [36],0.0187%
same,"p53-positive nuclei, normalised",[2]; [37],-0.0912%
same,"p53-positive nuclei, normalised",[2]; [38],-0.0944%
same,"p53-positive nuclei, normalised",[2]; [39],-0.0326%
same,"p53-positive nuclei, normalised",[2]; [40],-0.148%
same,"p53-positive nuclei, normalised",[2]; [41],-0.0881%
same,"p53-positive nuclei, normalised",[2]; [42],-0.148%
CC(C)CC(NC(=O)C(O)C(N)Cc1ccccc1)C(=O)O (centres undefined),"nuclei count, normalised","[1]; measured here: cell number at 24 h, Library stock concentration: 80 uM",115%
same,"nuclei count, normalised","[1]; measured here: cell number at 24 h, Library stock concentration: 400 uM",119%
same,"nuclei count, normalised","[1]; measured here: cell number at 24 h, Library stock concentration: 2 mM",104%
same,"nuclei count, normalised",[1]; [12],105%
same,"nuclei count, normalised","[1]; measured here: cell number at 48 h, Library stock concentration: 80 uM",111%
same,"nuclei count, normalised","[1]; measured here: cell number at 48 h, Library stock concentration: 400 uM",113%
same,"nuclei count, normalised","[1]; measured here: cell number at 48 h, Library stock concentration: 2 mM",108%
same,"nuclei count, normalised",[1]; [22],111%
same,"p53-positive nuclei, normalised",[2]; Library stock concentration: 80 uM,-0.159% (inactive)
same,"p53-positive nuclei, normalised",[2]; Library stock concentration: 400 uM,-0.07% (inactive)
same,"p53-positive nuclei, normalised",[2]; Library stock concentration: 2 mM,-0.0155% (inactive)
same,"p53-positive nuclei, normalised",[2]; [32],0.0117% (inactive)
same,"p53-positive nuclei, normalised","[2]; measured here: p53 positive nuclei at 24 h, Library stock concentration: 80 uM",-0.122%
same,"p53-positive nuclei, normalised","[2]; measured here: p53 positive nuclei at 24 h, Library stock concentration: 400 uM",0.00728%
same,"p53-positive nuclei, normalised","[2]; measured here: p53 positive nuclei at 24 h, Library stock concentration: 2 mM",-0.122%
same,"p53-positive nuclei, normalised",[2]; [42],0.0829%
CC(C)C[C@H](NC(=O)[C@@H](O)[C@H](N)Cc1ccccc1)C(=O)O,"nuclei count, normalised","[1]; measured here: cell number at 24 h, concentration not given here",97.2%
same,"nuclei count, normalised","[1]; measured here: cell number at 48 h, concentration not given here",105%
same,"p53-positive nuclei, normalised",[2]; concentration not given here,-0.0349% (inactive)
same,"p53-positive nuclei, normalised","[2]; measured here: p53 positive nuclei at 24 h, concentration not given here",-0.0296%
CC(C)CC(NC(=O)C(Cc1ccccc1)NC(=O)c1cnccn1)B(O)O (centres undefined),"nuclei count, normalised","[1]; measured here: cell number at 24 h, Library stock concentration: 3.33 mM",47.9%
same,"nuclei count, normalised","[1]; measured here: cell number at 48 h, Library stock concentration: 3.33 mM",41.9%
same,"p53-positive nuclei, normalised",[2]; Library stock concentration: 3.33 mM,106% (active)
same,"p53-positive nuclei, normalised","[2]; measured here: p53 positive nuclei at 24 h, Library stock concentration: 3.33 mM",125%
CC(=O)NC(CSC(=S)NSc1ccc(SNC(=S)SCC(NC(C)=O)C(=O)O)cc1)C(=O)O (centres undefined),"nuclei count, normalised",[1]; [3],115%
same,"nuclei count, normalised",[1]; [4],108%
same,"nuclei count, normalised",[1]; [5],110%
same,"nuclei count, normalised",[1]; [6],114%
same,"nuclei count, normalised",[1]; [7],121%
same,"nuclei count, normalised",[1]; [8],119%
same,"nuclei count, normalised",[1]; [9],107%
same,"nuclei count, normalised",[1]; [10],105%
same,"nuclei count, normalised",[1]; [11],89.8%
same,"nuclei count, normalised",[1]; [12],64.7%
same,"nuclei count, normalised",[1]; [13],111%
same,"nuclei count, normalised",[1]; [14],111%
same,"nuclei count, normalised",[1]; [15],109%
same,"nuclei count, normalised",[1]; [16],109%
same,"nuclei count, normalised",[1]; [17],108%
same,"nuclei count, normalised",[1]; [18],108%
same,"nuclei count, normalised",[1]; [19],106%
same,"nuclei count, normalised",[1]; [20],105%
same,"nuclei count, normalised",[1]; [21],95.8%
same,"nuclei count, normalised",[1]; [22],68.4%
same,"p53-positive nuclei, normalised",[2]; [23],-0.0484% (inactive)
same,"p53-positive nuclei, normalised",[2]; [24],-0.0573% (inactive)
same,"p53-positive nuclei, normalised",[2]; [25],0.0306% (inactive)
same,"p53-positive nuclei, normalised",[2]; [26],-0.0501% (inactive)
same,"p53-positive nuclei, normalised",[2]; [27],-0.00296% (inactive)
same,"p53-positive nuclei, normalised",[2]; [28],-0.123% (inactive)
same,"p53-positive nuclei, normalised",[2]; [29],-0.0406% (inactive)
same,"p53-positive nuclei, normalised",[2]; [30],0.162% (inactive)
same,"p53-positive nuclei, normalised",[2]; [31],-0.108% (inactive)
same,"p53-positive nuclei, normalised",[2]; [32],6.19% (inactive)
same,"p53-positive nuclei, normalised",[2]; [33],-0.173%
same,"p53-positive nuclei, normalised",[2]; [34],-0.118%
same,"p53-positive nuclei, normalised",[2]; [35],-0.113%
same,"p53-positive nuclei, normalised",[2]; [36],-0.173%
same,"p53-positive nuclei, normalised",[2]; [37],-0.0102%
same,"p53-positive nuclei, normalised",[2]; [38],-0.173%
same,"p53-positive nuclei, normalised",[2]; [39],-0.0536%
same,"p53-positive nuclei, normalised",[2]; [40],0.0142%
same,"p53-positive nuclei, normalised",[2]; [41],-0.0287%
same,"p53-positive nuclei, normalised",[2]; [42],16%
